Test systems include BT-549 breast; MDA-MB-435 melanoma; SW-620 colon; MCF7 breast; HCT-116 colon; HCC-2998 colon; KM12 colon.
Common to all, as to test: NCI-60 one-dose screen, 48 h (100 = growth as untreated, 0 = no growth, -100 = all killed)
Common to all, as to conditions: 10 µM

About 83,000 compounds went through this panel and 20% of them were active in at least one assay; those are over-represented in the sample as a whole.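 Plates (96-well) were seeded with cells, treated with compound at one concentration, and incubated for 48 hours before percent growth was determined.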 Unmarked numbers belong to inactive results. Activity calls are given as the source filed them. The calls were made as follows: active = growth percent below 10; inactive = the rest.

For `CN1CC[C@@H](c2c(O)cc(O)c3c(=O)cc(-c4ccccc4Cl)oc23)[C@@H](O)C1`, the growth in the experiment on BT-549 breast is -22.8% (active); with MDA-MB-435 melanoma, -91.2% (active); with SW-620 colon, 9.83% (active); with MCF7 breast it was 9.53% (active); in the experiment on HCT-116 colon, 8.46% (active); in the experiment on HCC-2998 colon, -34% (active). Further, the growth in the experiment on KM12 colon is -34% (active).

`O=C(O)C(SC(C(=O)O)c1ccccc1)c1ccccc1` (stereo unspecified): the growth in the experiment on BT-549 breast was 101%; in the experiment on MDA-MB-435 melanoma, 116%; in the experiment with SW-620 colon, 107%; with MCF7 breast, 96.3%; with HCT-116 colon it was 106%; in the experiment with HCC-2998 colon, 103%. The growth in the experiment with KM12 colon was 113%.

Take `Cc1cccc2c(NCCN(C)C)c3cccc(C(=O)NCCN(C)C)c3nc12`: the growth in the experiment on BT-549 breast was 18.2%; with MDA-MB-435 melanoma, 8.12% (active); in the experiment with SW-620 colon it was 4.11% (active); in the experiment on MCF7 breast, 2.67% (active); in the experiment on HCT-116 colon it was 8.86% (active); in the experiment with HCC-2998 colon, -22.8% (active). In the experiment on KM12 colon, the growth was -27.6% (active).

Take `CCN(CC)CCC(CNc1c(C)cnc2cc(Cl)ccc12)c1ccc(Cl)cc1` (stereo unspecified): the growth with BT-549 breast is 67.7%; in the experiment with MDA-MB-435 melanoma, -7.89% (active); in the experiment with SW-620 colon, 51.2%; with MCF7 breast it was 39.7%; in the experiment with HCT-116 colon, 23%; in the experiment on HCC-2998 colon, 26.7%. The growth with KM12 colon was 79.8%.

`c1ccc2c(-c3nc(N4CCOCC4)c4c5c(sc4n3)CCCCCC5)cccc2c1`: the growth with BT-549 breast is 97.9%; in the experiment on MDA-MB-435 melanoma, 111%; in the experiment with SW-620 colon it was 108%; with MCF7 breast, 91.8%; with HCT-116 colon, 109%; in the experiment on HCC-2998 colon, 106%. For the same compound, in the experiment with KM12 colon, the growth is 109%.

On to `O=C1ON=[N+](c2ccc(Cc3ccc([N+]4=NOC(=O)C4CN4CCOCC4)cc3)cc2)C1CN1CCOCC1` (stereo unspecified), for which the growth in the experiment with BT-549 breast was 60.7%; in the experiment on MDA-MB-435 melanoma it was 4.71% (active); in the experiment on SW-620 colon, 67.7%; in the experiment with MCF7 breast it was 45.6%; with HCT-116 colon, 63.7%; with HCC-2998 colon it was 80.5%. In the experiment with KM12 colon, the growth was 54.3%.

For the compound `COc1ccc(-c2nn(-c3cccc(NC(=O)c4ccc(Cl)c(Cl)c4)c3)cc2-c2ccncc2)cc1Cl`, the growth with BT-549 breast is 95.4%; in the experiment on MDA-MB-435 melanoma, 24.8%; in the experiment on SW-620 colon, 81.5%; in the experiment with MCF7 breast it was 72.1%; with HCT-116 colon, 69.6%; in the experiment with HCC-2998 colon, 82%. For the same compound, in the experiment with KM12 colon, the growth was 55.8%.

`O=C(Nc1cccc(-n2cc(-c3ccncc3)c(-c3cc(O)cc(Cl)c3)n2)c1)c1cc(C(F)(F)F)cc(C(F)(F)F)c1`: the growth in the experiment with BT-549 breast is 73.4%; in the experiment with MDA-MB-435 melanoma, 45.6%; with SW-620 colon, 61%; with MCF7 breast it was 23%; in the experiment with HCT-116 colon, 24.5%; in the experiment on HCC-2998 colon, 28.9%. Besides, the growth with KM12 colon is 21.2%.

`CN(C)Cc1cn(-c2ncc(-c3ccc(C(F)(F)F)cc3)c(NC3CCCCCC3)n2)nn1`: the growth with BT-549 breast was 94.6%; in the experiment with MDA-MB-435 melanoma it was 95.2%; in the experiment with SW-620 colon, 99.4%; in the experiment on MCF7 breast, 70.3%; in the experiment with HCT-116 colon, 66.3%; in the experiment on HCC-2998 colon, 94.8%. Moreover, the growth in the experiment with KM12 colon was 86.3%.

As to `O=C(Nc1ccc(OS(=O)(=O)c2ccccc2)cc1)C12CC3CC(CC(C3)C1)C2`, the growth in the experiment with BT-549 breast is 25.8%; with MDA-MB-435 melanoma, 72.6%; in the experiment with SW-620 colon, 5.02% (active); in the experiment with MCF7 breast, 32%; in the experiment with HCT-116 colon it was 32.8%; with HCC-2998 colon it was 26.1%. Also, in the experiment on KM12 colon, the growth is 28.4%.

Turning to `CCOC(=O)c1ccc(NC(=O)Nc2ncc(Cl)cc2Cl)cc1`, the growth in the experiment with BT-549 breast is 106%; in the experiment on MDA-MB-435 melanoma, 90.8%; in the experiment with SW-620 colon, 102%; with MCF7 breast, 97.8%; with HCT-116 colon, 83.9%; with HCC-2998 colon it was 96.2%. For the same compound, the growth in the experiment with KM12 colon was 102%.

Consider `Cc1cc(=O)n2nnc3c4ccccc4ccc3n12`, for which the growth with BT-549 breast was 72.8%; in the experiment on MDA-MB-435 melanoma it was 104%; in the experiment with SW-620 colon, -62% (active); in the experiment on MCF7 breast, 45%; in the experiment on HCT-116 colon, 8.71% (active); in the experiment with HCC-2998 colon, 105%. Further, the growth with KM12 colon was 91.2%.

With `Nc1c(C(=O)Nc2ccccc2Cl)sc2nc3c(cc12)C(=O)CCC3`, the growth was 61.2% with BT-549 breast; -53.3% (active) in the experiment with MDA-MB-435 melanoma; 29% in the experiment on SW-620 colon; 16.1% in the experiment on MCF7 breast; 76.5% with HCT-116 colon; 63.2% in the experiment on HCC-2998 colon. In addition, the growth in the experiment on KM12 colon was 28.5%.

`COc1ccc2c(c1)C(=O)c1c-2c(=O)n(CCCN(C)C)c2cc(OC)c(OC)cc12`: the growth in the experiment with BT-549 breast is 86.1%; with MDA-MB-435 melanoma it was 80.9%; in the experiment on SW-620 colon, 56.8%; in the experiment on MCF7 breast, 28.4%; in the experiment on HCT-116 colon it was 53.1%; with HCC-2998 colon it was 82.8%. In the experiment on KM12 colon, the growth was 69.5%.

Take `Nc1ccc2cc(S(=O)(=O)O)cc(O)c2c1N=Nc1ccc(F)cc1`: the growth was 102% in the experiment with BT-549 breast; 113% in the experiment on MDA-MB-435 melanoma; 104% with SW-620 colon; 111% with MCF7 breast; 93.4% in the experiment with HCT-116 colon; 102% in the experiment on HCC-2998 colon. Besides, in the experiment on KM12 colon, the growth was 107%.

Consider `CC(C)(Cl)CCC1=C(Cl)C(=O)c2ccccc2C1=O`, for which the growth was 66.5% with BT-549 breast; 66.4% in the experiment on MDA-MB-435 melanoma; 7.89% (active) in the experiment with SW-620 colon; -0.254% (active) in the experiment on MCF7 breast; 17.2% in the experiment with HCT-116 colon; 74.3% in the experiment with HCC-2998 colon. Moreover, the growth with KM12 colon was 35.7%.

Regarding `Cc1ccc(NC(=O)NC2CCCCC2)cc1`, the growth is 115% in the experiment with BT-549 breast; 105% in the experiment with MDA-MB-435 melanoma; 108% with SW-620 colon; 93.8% in the experiment with MCF7 breast; 105% in the experiment with HCT-116 colon; 111% in the experiment with HCC-2998 colon. Also, in the experiment on KM12 colon, the growth is 101%.

As to `O=C(/C(=C/c1ccccc1)CN1CCCCC1)c1ccccc1`, the growth in the experiment with BT-549 breast was -56.6% (active); in the experiment with MDA-MB-435 melanoma, 6.16% (active); with SW-620 colon, 0.239% (active); in the experiment with MCF7 breast, -22% (active); in the experiment on HCT-116 colon it was -87.4% (active); in the experiment with HCC-2998 colon, -91% (active). Moreover, the growth with KM12 colon is -75.8% (active).

The record behind these values is PubChem BioAssay (NCI).
